Results on 37 compounds are retold here after PubChem BioAssay (EPA / NIEHS).

Inconclusive results are not listed. Calls of active or inactive are those of the source. The calls were made as follows: active = hit-call score of the fitted dose curve at least 0.9, where 1 is the maximum; inconclusive = response in the unintended direction; inactive = score below 0.9.

Read-out in the test: sulfotransferase (SULT2A), SULT2A1 (gene 6822)
Kind of test: CLD_SULT2A_24hr: CellzDirect (CLD) Gene Expression Assay for sulfotransferase (SULT2A) at 24 hours (AID 2283694).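 As to AC50: potency for increased SULT2A1 mRNA level as induction over DMSO baseline.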 As to the method:
CLD_24hr is a cell-based, multiplexed-readout assay that uses hepatocyte, a human liver primary cell, with measurements taken at 24 hours after chemical dosing in a 96-well plate.CLD_SULT2A_24hr is one of 16 assay component(s) measured or calculated from the CLD_24hr assay. It is designed to make measurements of mRNA induction, a form of inducible reporter, as detected with chemiluminescence signals by Quantitative Nuclease Protection Assay (qNPA) technology.Data from the assay component CLD_SULT2A_24hr was analyzed at the endpoint, CLD_SULT2A_24hr, in the positive analysis fitting direction relative to DMSO as the negative control and baseline of activity. Using a type of inducible reporter, gain-of-signal activity can be used to understand changes in the reporter gene as they relate to the gene SULT2A1. Furthermore, this assay endpoint can be referred to as a primary readout. To generalize the intended target to other relatable targets, this assay endpoint is annotated to the transferase intended target family, where subfamily is sulfotransferase.
Human hepatocyte cultures were treated daily for two consecutive days with fresh dosing solutions containing appropriate concentrations of the 320 ToxCast chemicals (chemical identities were blinded to CellzDirect and other ToxCast collaborators), vehicle control (0.2% DMSO), and positive control inducers as summarized in Table 1. Due to the large number of treatment groups and chemicals examined, the ToxCast chemicals were divided into two groups (spanning two independent cultures of hepatocytes from separate donor preparations (Hu778: ToxCast plates 1 and 2; Hu776: ToxCast plates 3 and 4). Each preparation of human hepatocyte cultures was treated with respective vehicle control, medium only control, set of six positive controls/reference chemicals for the five hepatic receptor pathways, and a subset of eight of the ToxCast chemicals (indoxacarb, pyrithiobac-sodium, norflurazon, cyhalofop-butyl, methomyl, thiram, acetochlor, and propiconazole). These replicate data, coupled with internal replicates designed within the blinded ToxCast chemical library, provided additional data to evaluate interindividual differences between hepatocyte preparations and their potential impact on chemical profiles.Cell morphology and integrity were evaluated using phase-contrast microscopy as an indicator of hepatocyte cell health (Tyson & Green, 1987). Cultures for each treatment group (i.e., media, vehicle [0.2% DMSO], positive control inducers [multiple concentrations], and the ToxCast chemicals [multiple concentrations]) were observed and cell morphology was assessed relative to vehicle control cultures at each harvest time point (0, 6, 24, or 48 h). […] Images were evaluated at the conclusion of the study to assess changes in cell integrity and account for the effects of chemical exposure on uncharacteristic changes in concentration-dependent gene expression profiles. The results from these determinations of apparent cytotoxicity were annotated (yes/no) alongside the corresponding qNPA data for reference.At the conclusion of each treatment period, hepatocyte cultures (96-well) were washed with 1 volume of HBSS, lysed by addition of 25 ul ArrayPlate lysis buffer (HTG, Tucson, AZ), and 70 ul/well of Denaturation Oil, denatured by incubation at 95C for 10 min, and frozen at approximately -70C until analysis by nuclease protection assay (qNPA) (Roberts et al., 2007). For qNPA analysis, cell lysates were thawed at 50C for approximately 30 min, qNPA probes were added, and samples were incubated at 95C for 10 min to begin the detection process by denaturing the target RNA, dissociating the duplexes and secondary structure hybridization. At the conclusion of the hybridization period, S1 nuclease reagent was added to each sample to digest all nonprotected nucleotides at 50C for 60-90 min. […]
On to `CCOc1cc(Oc2ccc(C(F)(F)F)cc2Cl)ccc1[N+](=O)[O-]`, for which the compound was classed as inactive. With `CCOP(=S)(OCC)SCn1c(=O)oc2cc(Cl)ccc21`, the result was inactive. For `COC(=O)C=C(C)OP(=O)(OC)OC`, the compound was classed as inactive. The same measure, in the same setting: in the case of `N#Cc1cc(Br)c(O)c(Br)c1` it was “inactive”; in that of `CNC(=S)S`, “inactive”; in that of `CC(C)Oc1cc(-n2nc(C(C)(C)C)oc2=O)c(Cl)cc1Cl`, “inactive”. Take `CCNc1nc(Cl)nc(NCC)n1`: the outcome was inactive. Still for that read-out and setting: to `CCCCOC(=O)c1ccccc1C(=O)OCCCC` belongs “inactive”; to `COC(=O)N(OC)c1ccccc1COc1ccn(-c2ccc(Cl)cc2)n1`, “inactive”.

As for `COc1nc(C)nc(NC(=O)NS(=O)(=O)c2ccccc2CCC(F)(F)F)n1`, the call was inactive. Turning to `CCOC(=O)C(Cl)Cc1cc(-n2nc(C)n(C(F)F)c2=O)c(F)cc1Cl` (configuration not stated), the compound was classed as inactive. Same read-out and setting: in the case of `CO/C=C(/C(=O)OC)c1ccccc1Oc1cc(Oc2ccccc2C#N)ncn1` it was “inactive”; in that of `CCNc1nc(Cl)nc(NC(C)C)n1`, “inactive”.

As for `N#Cc1nn(-c2c(Cl)cc(C(F)(F)F)cc2Cl)c(N)c1S(=O)C(F)(F)F` (configuration not stated), the AC50 (as a rule, the concentration giving half of the maximal activity seen) is 2.43 µM (active). `COP(=S)(OC)Oc1nc(Cl)c(Cl)cc1Cl`: the call was inactive. The same measure, in the same setting: to `CCCCC(CC)COC(=O)c1ccccc1C(=O)OCC(CC)CCCC` (configuration not stated) belongs “inactive”; to `COC(=O)c1ccccc1C(=O)OC`, “inactive”; to `C#CCOS(=O)OC1CCCCC1Oc1ccc(C(C)(C)C)cc1` (configuration not stated), “inactive”.

Regarding `C=CCC1=C(C)[C@@H](OC(=O)[C@@H]2[C@@H](C=C(C)C)C2(C)C)CC1=O`, the compound was called inactive. In the case of `CCON=C(CC)C1=C(O)CC(c2c(C)cc(C)cc2C)CC1=O` (configuration not stated), the compound was classed as inactive.

Turning to `CCCCNC(=O)OCC#CI`, the outcome was inactive. As for `O=C(O)COc1nc(Cl)c(Cl)cc1Cl`, the call was inactive. On to `O=C(O)c1nc(Cl)ccc1Cl`, for which the call was inactive. Still for that read-out and setting: to `COc1nc(C)nc(NC(=O)NS(=O)(=O)c2ccccc2Cl)n1` belongs “inactive”.

On to `N#CC(CCc1ccc(Cl)cc1)(Cn1cncn1)c1ccccc1` (configuration not stated), for which the outcome was inactive. For the compound `CCCN(CCC)c1c([N+](=O)[O-])cc(S(N)(=O)=O)cc1[N+](=O)[O-]`, the AC50 is 20 µM (active). On the same count and under the same terms, to `CCc1nn(C)c(C(=O)NCc2ccc(C(C)(C)C)cc2)c1Cl` belongs 3.71 µM (active); to `CC(C)(C)c1ccc(CSc2cnn(C(C)(C)C)c(=O)c2Cl)cc1`, 20 µM (active).

`OC(c1ccc(Cl)cc1)(c1cncnc1)c1ccccc1Cl` (configuration not stated): the compound was classed as inactive. Still for that read-out and setting: in the case of `COC(=O)C(C)Oc1ccc(Oc2ccc(Cl)cc2Cl)cc1` (configuration not stated) it was “inactive”; in that of `CC1COC(Cn2cncn2)(c2ccc(Oc3ccc(Cl)cc3)cc2Cl)O1` (configuration not stated), “inactive”; in that of `COc1cnc(OC)n2nc(NS(=O)(=O)c3c(OCC(F)F)cccc3C(F)(F)F)nc12`, “inactive”. Still for that read-out and setting: in the case of `C=CC1(C)OC(=O)N(c2cc(Cl)cc(Cl)c2)C1=O` (configuration not stated) it was “inactive”; in that of `Cc1ccc(-c2c(Cl)nc(C#N)n2S(=O)(=O)N(C)C)cc1`, “inactive”. The same measure, in the same setting: in the case of `CCOC(=O)CC(SP(=S)(OC)OC)C(=O)OCC` (configuration not stated) it was “inactive”. With `COc1ccc(C(c2ccc(OC)cc2)C(Cl)(Cl)Cl)cc1`, the outcome was inactive.

Turning to `CCCC1COC(Cn2cncn2)(c2ccc(Cl)cc2Cl)O1` (configuration not stated), the compound was classed as inactive.
